# Records with an inconclusive call do not appear. A call without a number means that no potency is given here. Activity calls are given as the source filed them. Calls follow the shape of the dose curve; as a rule, active = well fitted activation curve with a large enough effect in the repeat runs; inconclusive = weak or mixed curves; inactive = no such curve, though single readings can be large or run the other way.
# Experiment: qHTS assay for small molecules that induce genotoxicity in human embryonic kidney cells expressing luciferase-tagged ATAD5 (AID 651632); also: nearly all actives have a fitted effect of over 15% in size
# Conditions: HEK293T ATAD5-luciferase induction, 16 h; series mostly up to 83.3 µM
# Method in brief: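 Increased luciferase signal from ATAD5-tagged reporter cells indicates DNA-damage-driven ATAD5 induction. HEK293T cells are treated for 16 hr at 37C before detection with Amplite.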
row,Structure (SMILES),Potency
1,COC1=C(OC)C(=O)C(C/C=C(\C)CC/C=C(\C)CC/C=C(\C)CC/C=C(\C)CC/C=C(\C)CC/C=C(\C)CC/C=C(\C)CC/C=C(\C)CC/C=C(\C)CCC=C(C)C)=C(C)C1=O,inactive
2,COC(=O)C(CN)c1c[nH]c2ccc(OC)cc12 (configuration not stated),inactive
3,CC(C)CCC[C@@H](C)[C@H]1CC[C@H]2[C@@H]3CC=C4C[C@@H](O)CC[C@]4(C)[C@H]3CC[C@]12C,inactive
4,C=N[C@@H](C(=O)N[C@@H]1C(=O)N2[C@@H]1SC(C)(C)[C@@H]2C(=O)O)c1ccccc1,inactive
5,Cc1c(O)c(=O)ccn1C,inactive
6,CCOC(=O)COc1ccc2c(=O)cc(-c3ccccc3)oc2c1,inactive
7,O=C1[O][Bi][O]c2ccccc21,inactive
8,O=P(O)(O)CP(=O)(O)O,inactive
9,CC12CCC(C1)C(C)(C)C2=O (configuration not stated),inactive
10,CC(=O)Nc1ccc(OC(C)=O)cc1,inactive
11,CCN(CC)CCOC[C@H]1O[C@@H](O)[C@H](OCCN(CC)CC)[C@@H](O)[C@@H]1O,inactive
12,OCC1(CO)COC(C(Cl)(Cl)Cl)OC1,inactive
13,C=C1[C@H](CO)[C@@H](O)C[C@@H]1n1cnc2c(=O)[nH]c(N)nc21,inactive
14,O=S(=O)(O)CC(S)CS (configuration not stated),inactive
15,COc1ccc(/C=N/NC(=O)c2ccncc2)c(C(=O)O)c1OC,inactive
16,CCCCCCCCCCCCCCCCCCOCC(COP(=O)([O-])OCC[N+](C)(C)C)OC (configuration not stated),inactive
17,NC(=O)CC[C@@H]1NC(=O)[C@H](Cc2ccccc2)NC(=O)[C@H](Cc2ccc(O)cc2)NC(=O)[C@@H](N)CSSC[C@@H](C(=O)N2CCC[C@H]2C(=O)N[C@@H](CCCN=C(N)N)C(=O)NCC(N)=O)NC(=O)[C@H](CC(N)=O)NC1=O,inactive
18,CCC[C@@H]1C[C@@H](C(=O)N[C@@H]([C@H]2O[C@H](SC)[C@H](OP(=O)(O)O)[C@@H](O)[C@H]2O)[C@H](C)Cl)N(C)C1,inactive
19,C[C@H](NCCc1ccc(O)cc1)[C@H](O)c1ccc(O)cc1,inactive

row,Structure (SMILES),Potency
1,CC(C)(COP(=O)(O)OP(=O)(O)OC[C@H]1O[C@@H](n2cnc3c(N)ncnc32)[C@H](O)[C@@H]1OP(=O)(O)O)C(O)C(=O)NCCC(=O)NCCS (some centres not stated),inactive
2,CC(CNC(=O)c1cccnc1)NC(=O)c1cccnc1 (configuration not stated),inactive
3,O=C(O)c1cc(O)c2c(c1)[C@H]([C@H]1c3cc(C(=O)O)cc(O)c3C(=O)c3c(O[C@@H]4O[C@H](CO)[C@@H](O)[C@H](O)[C@H]4O)cccc31)c1cccc(O[C@@H]3O[C@H](CO)[C@@H](O)[C@H](O)[C@H]3O)c1C2=O,inactive
4,C=CCN1C(=O)C(CC(C)C)NC1=S (configuration not stated),inactive
5,C[C@H](O)CN(C)C,inactive
6,CNC(=O)OCc1cccc(COC(=O)NC)n1,inactive
7,NC(=O)[C@H]1O[C@@H](O)[C@H](O)[C@@H](O)[C@@H]1O,inactive
8,O=P(O)(O)C(O)(Cn1ccnc1)P(=O)(O)O,inactive
9,NC(=O)[C@@H]1C[C@]2(NC(=O)NC2=O)c2cc(F)ccc2O1,inactive
10,COc1ccc([C@@H]2CC(=O)c3c(O)cc(O[C@@H]4O[C@H](CO[C@@H]5O[C@@H](C)[C@H](O)[C@@H](O)[C@H]5O)[C@@H](O)[C@H](O)[C@H]4O)cc3O2)cc1O,inactive
11,CC[C@H]1OC(=O)C[C@@H](O)[C@H](C)[C@@H](O[C@@H]2O[C@H](C)[C@@H](O[C@H]3C[C@@](C)(O)[C@@H](O)[C@H](C)O3)[C@H](N(C)C)[C@H]2O)[C@@H](CC=O)C[C@@H](C)C(=O)/C=C/C(C)=C/[C@@H]1CO[C@@H]1O[C@H](C)[C@@H](O)[C@@H](OC)[C@H]1OC,inactive
12,NC(=O)C1c2ccccc2CCc2ccccc21,inactive
13,CC(C)=CCC/C(C)=C/CC/C(C)=C/CC/C(C)=C/CC1=C(C)C(=O)c2ccccc2C1=O,inactive
14,COc1cc2c(c(OC)c1OC)-c1c(cc3c(c1OC)OCO3)C[C@@H](C)[C@](C)(O)C2,inactive
15,O=C1CCC(c2ccccc2)(C2CCN(Cc3ccccc3)CC2)C(=O)N1 (configuration not stated),inactive
16,O=C(Cn1cnnn1)N[C@@H]1C(=O)N2C(C(=O)O)=C(CSc3nncs3)CS[C@H]12,inactive
17,CN[C@H](CC(C)C)C(=O)N[C@H]1C(=O)N[C@@H](CC(N)=O)C(=O)N[C@H]2C(=O)N[C@H]3C(=O)N[C@H](C(=O)N[C@@H](C(=O)O)c4cc(O)cc(O)c4-c4cc3ccc4O)[C@H](O)c3ccc(c(Cl)c3)Oc3cc2cc(c3O[C@@H]2O[C@H](CO)[C@@H](O)[C@H](O)[C@H]2O[C@H]2C[C@](C)(N)C(O)[C@H](C)O2)Oc2ccc(cc2Cl)[C@H]1O (some centres not stated),inactive
18,CC[C@H]1OC(=O)[C@H](C)C(=O)[C@H](C)[C@@H](O[C@@H]2O[C@H](C)C[C@H](N(C)C)[C@H]2O)[C@](C)(OC)C[C@@H](C)C(=O)[C@H](C)[C@H]2N(CCCCn3cnc(-c4cccnc4)c3)C(=O)O[C@]12C,inactive

# Reference: PubChem BioAssay (Tox21)
